According to PubChem BioAssay AID1159580 (chemical genetic matrix, 2015):
Hit rate of the full screen: of about 5,500 compounds, about 2,000 (36%) were called active. Not shown: some 18% with an inconclusive outcome. No stated cut-off is given here; in the data, active means normalized growth mostly below about 0.91 (no sharp cut-off); inconclusive means no clear call, values can overlap the other calls; inactive means mostly above about 0.92. The list shows a part of the results.

Assay: chemical genetic growth profiling, strain panel (AID 1159580);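 further: tested at 20 µM; growth read once vehicle control cultures reached saturation at 30 °C; 1 = growth at the plate median or of vehicle wells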
Details: growth OD
[1] = S. cerevisiae deletion strains, locus YDL101C, strain DUN1, stronger effect = lower value
[2] = S. cerevisiae deletion strains, locus YHR030C, strain SLT2, stronger effect = lower value

Measured: normalized growth

C/C(=C\C(=O)Nc1ccc(F)cc1)Nc1ccc(F)cc1
inactive: S. cerevisiae deletion strains, locus YAL013W, strain DEP1, stronger effect = lower value 1 | S. cerevisiae deletion strains, locus YBR229C, strain ROT2, stronger effect = lower value 1.01 | S. cerevisiae deletion strains, locus YCL061C, strain MRC1, stronger effect = lower value 1.04 | [1] 1.05 | S. cerevisiae deletion strains, locus YDR150W, strain NUM1, stronger effect = lower value 1.04 | S. cerevisiae deletion strains, locus YEL061C, strain CIN8, stronger effect = lower value 0.973 | S. cerevisiae deletion strains, locus YGR078C, strain PAC10, stronger effect = lower value 1.03 | S. cerevisiae deletion strains, locus YGR229C, strain SMI1, stronger effect = lower value 0.979 | [2] 1.02 | S. cerevisiae deletion strains, locus YHR087W, strain rtc3, stronger effect = lower value 0.971 | S. cerevisiae deletion strains, locus YJR043C, strain POL32, stronger effect = lower value 1.02 | S. cerevisiae deletion strains, locus YJR075W, strain HOC1, stronger effect = lower value 1 | S. cerevisiae deletion strains, locus YKL190W, strain CNB1, stronger effect = lower value 1.01 | S. cerevisiae deletion strains, locus YLR039C, strain RIC1, stronger effect = lower value 1.05 | S. cerevisiae deletion strains, locus YLR058C, strain SHM2 (second series), stronger effect = lower value 0.998 | S. cerevisiae deletion strains, locus YLR085C, strain ARP6, stronger effect = lower value 0.975 | S. cerevisiae deletion strains, locus YLR262C, strain YPT6, stronger effect = lower value 0.989 | S. cerevisiae deletion strains, locus YML094W, strain GIM5, stronger effect = lower value 0.982 | S. cerevisiae deletion strains, locus YMR219W, strain ESC1, stronger effect = lower value 1 | S. cerevisiae deletion strains, locus YMR263W, strain SAP30, stronger effect = lower value 1.01 | S. cerevisiae deletion strains, locus YNL153C, strain GIM3, stronger effect = lower value 1.04 | S. cerevisiae deletion strains, locus YNL298W, strain CLA4 (second series), stronger effect = lower value 1 | S. cerevisiae deletion strains, locus YNL322C, strain KRE1, stronger effect = lower value 1 | S. cerevisiae deletion strains, locus YNR030W, strain Alg12, stronger effect = lower value 1 | S. cerevisiae deletion strains, locus YOL006C, strain TOP1, stronger effect = lower value 1.04 | S. cerevisiae deletion strains, locus YPL055C, strain LGE1, stronger effect = lower value 0.976 | S. cerevisiae deletion strains, locus YPL241C, strain CIN2, stronger effect = lower value 0.999 | S. cerevisiae deletion strains, locus YPR135W, strain CTF4, stronger effect = lower value 1.05 | S. cerevisiae strains, strain wild type, stronger effect = lower value 1

CC(C)(C)c1ccc(N/N=C(\C#N)C(N)=O)cc1
active: S. cerevisiae deletion strains, locus YAR019C, strain CDC15, stronger effect = lower value 0.111 | S. cerevisiae deletion strains, locus YBL105C, strain PKC1, stronger effect = lower value 0.0972 | S. cerevisiae deletion strains, locus YBR135W, strain CKS1, stronger effect = lower value 0.109 | S. cerevisiae deletion strains, locus YBR136W, strain MEC1, stronger effect = lower value 0.109 | S. cerevisiae deletion strains, locus YBR160W, strain CDC28, stronger effect = lower value 0.114 | S. cerevisiae deletion strains, locus YDL017W, strain CDC7, stronger effect = lower value 0.0979 | S. cerevisiae deletion strains, locus YDL028C, strain MPS1, stronger effect = lower value 0.117 | [1] 0.115 | S. cerevisiae deletion strains, locus YDL108W, strain KIN28, stronger effect = lower value 0.11 | S. cerevisiae deletion strains, locus YDL132W, strain cdc53, stronger effect = lower value 0.142 | S. cerevisiae deletion strains, locus YDL214C, strain PRR2, stronger effect = lower value 0.114 | S. cerevisiae deletion strains, locus YDR052C, strain DBF4, stronger effect = lower value 0.146 | S. cerevisiae deletion strains, locus YDR054C, strain cdc34, stronger effect = lower value 0.107 | S. cerevisiae deletion strains, locus YDR226W, strain ADK1, stronger effect = lower value 0.117 | S. cerevisiae deletion strains, locus YDR477W, strain SNF1, stronger effect = lower value 0.103 | S. cerevisiae deletion strains, locus YER123W, strain YCK3, stronger effect = lower value 0.104 | S. cerevisiae deletion strains, locus YER133W, strain GLC7, stronger effect = lower value 0.133 | S. cerevisiae deletion strains, locus YFL009W, strain cdc4, stronger effect = lower value 0.105 | S. cerevisiae deletion strains, locus YFL029C, strain CAK1, stronger effect = lower value 0.11 | S. cerevisiae deletion strains, locus YFR003C, strain YPI1, stronger effect = lower value 0.0948 | S. cerevisiae deletion strains, locus YFR019W, strain FAB1, stronger effect = lower value 0.103 | S. cerevisiae deletion strains, locus YFR028C, strain CDC14, stronger effect = lower value 0.108 | S. cerevisiae deletion strains, locus YGR040W, strain KSS1, stronger effect = lower value 0.108 | S. cerevisiae deletion strains, locus YGR052W, strain FMP48, stronger effect = lower value 0.145 | S. cerevisiae deletion strains, locus YGR092W, strain DBF2, stronger effect = lower value 0.101 | [2] 0.189 | S. cerevisiae deletion strains, locus YHR079C, strain IRE1, stronger effect = lower value 0.214 | S. cerevisiae deletion strains, locus YHR082C, strain KSP1, stronger effect = lower value 0.225 | S. cerevisiae deletion strains, locus YHR205W, strain SCH9, stronger effect = lower value 0.000939 | S. cerevisiae deletion strains, locus YIL147C, strain SLN1, stronger effect = lower value 0.107 | S. cerevisiae deletion strains, locus YJL095W, strain BCK1, stronger effect = lower value 0.166 | S. cerevisiae deletion strains, locus YJL128C, strain PBS2, stronger effect = lower value 0.0973 | S. cerevisiae deletion strains, locus YJL157C, strain FAR1, stronger effect = lower value 0.112 | S. cerevisiae deletion strains, locus YJR016C, strain ILV3, stronger effect = lower value 0.101 | S. cerevisiae deletion strains, locus YJR066W, strain TOR1 (second series), stronger effect = lower value 0.0973 | S. cerevisiae deletion strains, locus YJR066W, strain TOR1, stronger effect = lower value 0.207 | S. cerevisiae deletion strains, locus YKL048C, strain ELM1, stronger effect = lower value 0.134 | S. cerevisiae deletion strains, locus YKL067W, strain YNK1, stronger effect = lower value 0.118 | S. cerevisiae deletion strains, locus YKL101W, strain HSL1, stronger effect = lower value 0.103 | S. cerevisiae deletion strains, locus YKL193C, strain SDS22, stronger effect = lower value 0.109 | S. cerevisiae deletion strains, locus YKL203C, strain TOR2, stronger effect = lower value 0.112 | S. cerevisiae deletion strains, locus YLR113W, strain HOG1, stronger effect = lower value 0.212 | S. cerevisiae deletion strains, locus YLR133W, strain CKI1, stronger effect = lower value 0.0995 | S. cerevisiae deletion strains, locus YLR403W, strain SFP1, stronger effect = lower value 0.00739 | S. cerevisiae deletion strains, locus YML070W, strain DAK1, stronger effect = lower value 0.116 | S. cerevisiae deletion strains, locus YMR001C, strain CDC5, stronger effect = lower value 0.112 | S. cerevisiae deletion strains, locus YMR205C, strain PFK2 (second series), stronger effect = lower value 0.0978 | S. cerevisiae deletion strains, locus YMR277W, strain FCP1, stronger effect = lower value 0.105 | S. cerevisiae deletion strains, locus YNL006W, strain LST8, stronger effect = lower value 0.0902 | S. cerevisiae deletion strains, locus YNL020C, strain ARK1, stronger effect = lower value 0.0965 | S. cerevisiae deletion strains, locus YNL161W, strain CBK1, stronger effect = lower value 0.112 | S. cerevisiae deletion strains, locus YNL183C, strain NPR1, stronger effect = lower value 0.135 | S. cerevisiae deletion strains, locus YNL207W, strain RIO2, stronger effect = lower value 0.102 | S. cerevisiae deletion strains, locus YNL222W, strain SSU72, stronger effect = lower value 0.107 | S. cerevisiae deletion strains, locus YNL307C, strain MCK1 (second series), stronger effect = lower value 0.109 | S. cerevisiae deletion strains, locus YOL078W, strain AVO1, stronger effect = lower value 0.108 | S. cerevisiae deletion strains, locus YOL136C, strain PFK27, stronger effect = lower value 0.122 | S. cerevisiae deletion strains, locus YOR061W, strain CKA2, stronger effect = lower value 0.092 | S. cerevisiae deletion strains, locus YOR119C, strain RIO1, stronger effect = lower value 0.119 | S. cerevisiae deletion strains, locus YOR231W, strain MKK1, stronger effect = lower value 0.249 | S. cerevisiae deletion strains, locus YOR329C, strain SCD5, stronger effect = lower value 0.101 | S. cerevisiae deletion strains, locus YPL031C, strain PHO85, stronger effect = lower value 0.103 | S. cerevisiae deletion strains, locus YPL153C, strain RAD53, stronger effect = lower value 0.0998 | S. cerevisiae deletion strains, locus YPL204W, strain HRR25, stronger effect = lower value 0.108 | S. cerevisiae deletion strains, locus YPL209C, strain IPL1, stronger effect = lower value 0.0972 | S. cerevisiae deletion strains, locus YPL256C, strain CLN2, stronger effect = lower value 0.243 | S. cerevisiae deletion strains, locus YPR025C, strain CCL1, stronger effect = lower value 0.112 | S. cerevisiae deletion strains, locus YPR106W, strain ISR1, stronger effect = lower value 0.107 | S. cerevisiae deletion strains, locus YPR111W, strain DBF20, stronger effect = lower value 0.131 | S. cerevisiae deletion strains, strain NNK1, stronger effect = lower value 0.105 | S. cerevisiae deletion strains, strain TSCII, stronger effect = lower value 0.106
